DT40 TDP1 no CPT = qHTS for Inhibitors of human tyrosyl-DNA phosphodiesterase 1 (TDP1): qHTS in cells in absence of CPT; 420,000 compounds, 15% hits; Potency, µM (top dose mostly 46.2 µM), actives largely listed as inhibitors; DT40 Tdp1-/- hTDP1 cells, no CPT, ATP luminescence, 48 h; further: nearly all actives have a fitted effect of over 55% in size
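Stably hTDP1-transfected Tdp1-null chicken DT40 cells were treated with library compounds minus camptothecin and grown for at least 48 hr at 37 °C, after which cellular ATP was quantified by luminescence.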
DT40 TDP1 CPT = DT40-hTDP1 cell growth loss with CPT | chicken DT40 Tdp1-/-;hTDP1 cells + 20 nM CPT, ATP luminescence, 48 h | Potency, µM (top dose mostly 46.2 µM), most hits filed as inhibitors | 420,000 compounds, 12% hits; further: nearly all actives have a fitted effect of over 55% in size
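Cell growth measured by CellTiter-Glo luminescence after a minimum 48 h, 37 C compound exposure with 20 nM CPT in Tdp1-knockout DT40 cells stably expressing hTDP1, seeded 400/well; qHTS titration format.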
RORg inh = blocks mouse ROR gamma transcriptional activity; Potency, µM (highest dose often 53.6 µM), usual class: inhibitors; P51450; AID 2551; Drosophila S2 Gal4-RORgamma UAS-luciferase reporter, 20 h; 310,000 compounds, 5.4% hits; further: nearly all actives have a fitted effect of over 60% in size
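A Gal4/UAS one-hybrid system in insect cells: metallothionein-promoter Gal4–ROR gamma fusion plus Photinus luciferase reporter. Copper sulfate 700 uM final, 20 hr ambient incubation, luminescent detection after 10 min with reagent.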
Gal4-VP16 FLuc = inhibits Gal4-VP16 luciferase reporter, ROR gamma counter-screen | 310,000 compounds, 3.5% hits | Drosophila S2 Gal4-VP16 UAS-luciferase, luminescence, 20 h | AID 2546 | Potency, µM (doses to about 53.6 µM), hits mostly inhibitors;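 further: Gal4-VP16 expression switched on by copper sulfate through the metallothionein promoter; nearly all actives have a fitted effect of over 50% in size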
TDP1 inh = inhibitors of human tyrosyl-DNA phosphodiesterase TDP1; Q9NUW8; recombinant TDP1, AlphaScreen DNA substrate cleavage; Potency, µM (top dose mostly 130 µM), actives largely listed as inhibitors; 350,000 compounds, 0.28% hits; AID 485290; further: nearly all actives have a fitted effect of over 40% in size
Target sequence (Q9NUW8 whole entry, looked up): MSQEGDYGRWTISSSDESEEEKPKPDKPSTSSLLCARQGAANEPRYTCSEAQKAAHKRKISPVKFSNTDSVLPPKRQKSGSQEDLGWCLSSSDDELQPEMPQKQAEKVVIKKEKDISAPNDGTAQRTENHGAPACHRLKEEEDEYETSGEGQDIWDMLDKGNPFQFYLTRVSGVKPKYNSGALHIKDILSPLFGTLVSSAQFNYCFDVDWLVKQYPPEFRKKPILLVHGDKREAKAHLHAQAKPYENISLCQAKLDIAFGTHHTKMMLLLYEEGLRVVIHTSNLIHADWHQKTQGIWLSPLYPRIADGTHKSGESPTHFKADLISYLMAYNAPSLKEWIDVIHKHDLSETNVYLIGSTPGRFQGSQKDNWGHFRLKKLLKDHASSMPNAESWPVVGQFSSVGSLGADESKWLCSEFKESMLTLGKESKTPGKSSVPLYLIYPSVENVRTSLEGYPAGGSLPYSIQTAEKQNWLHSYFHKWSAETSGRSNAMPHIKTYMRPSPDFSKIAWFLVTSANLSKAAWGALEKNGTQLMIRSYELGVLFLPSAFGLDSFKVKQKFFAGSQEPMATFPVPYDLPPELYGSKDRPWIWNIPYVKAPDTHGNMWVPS
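Recombinant human Tdp1 (E. coli-expressed, 1 nM final) preincubated with compounds 15 min at room temperature, then 5'-biotin/3'-phosphotyrosine-FITC DNA substrate (15 nM final) added for 5 min. AlphaScreen beads (10 ug/ml final) added 10 min; cleavage lowers signal.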
Hits are given with their value; . = inactive; ? = inconclusive; / = no result shown; ! = not confirmed by another sample; [ ] = remark or other dose. Shown are actives, neighbours in structure and some others; about 19% of the full set was active somewhere. The call rests on the fitted dose curve; in most records, active means well fitted curve in the direction sought with a large enough effect; inconclusive means small, poorly fitted or top-dose-only effect, or another doubt; inactive means no such curve, though single readings can be large; an effect the other way counts as inactive or inconclusive.

SMILES	DT40 TDP1 no CPT	DT40 TDP1 CPT	RORg inh	Gal4-VP16 FLuc	TDP1 inh
CC(C)NS(=O)(=O)c1ccc(OCC(=O)N2CCN(Cc3ccccc3)CC2)c(Cl)c1	?	.	?	20µM	.
O=C(N/N=C/c1c(O)n(C2CCCCC2)c(=S)[nH]c1=O)c1ccccc1	?	?	5.6µM	?	.
CCCCn1c(O)c(C(C)=NCCN2CCOCC2)c(=O)[nH]c1=O	.	.	.	.	.
COc1cc(OC)c(OC)cc1CNCCc1ccc(F)cc1	12µM	?	.	.	.
COC(=O)C1=C(c2ccc(OC)c(OC)c2)C[C@@H]2CC[C@H]1N2C(=O)NCCOc1ccc(OC)cc1	.	.	/	/	.
Cc1ccc(-c2nnc(Nc3ccc(Br)cc3)c3ccccc23)cc1S(=O)(=O)NCc1nc2ccccc2[nH]1	23µM	?	/	/	/
COc1ccc(CC2(CCc3ccncc3)C(=O)NC(=O)NC2=O)c(OC)c1	.	.	.	.	.
CCCCC1(CCC)C(=O)NC(=S)NC1=O	.	.	/	/	/
Cc1cc(C)c(-c2csc(NC(=O)COC(=O)c3ccc4c(c3)OCO4)n2)c(C)c1	26µM	?	.	.	.
Cn1cccc1/C=C1/C(=O)NC(=O)N(Cc2ccc(F)cc2)C1=O	9.2µM	12µM	.	.	/
Cc1cc(OCC(=O)NCc2ccc(S(N)(=O)=O)cc2)c2c3c(c(=O)oc2c1)CCC3	.	.	.	.	.
COc1ccccc1-n1c(/C=C/c2ccccc2)nc2ccccc2c1=O	26µM	?	/	/	.
CC(=O)c1ccc2c(c1)N(CCCN1CCN(CCO)CC1)c1ccccc1S2	?	?	.	.	/
Cc1ccc(-n2c(/C=C/c3cccc4ccccc34)nc3ccccc3c2=O)cc1	21µM	?	/	/	.
O=C1NC2C(O)C(O)C(O)C(O)C2c2cc3c(c(O)c21)OCO3 (centres undefined)	0.073µM	0.16µM	/	/	/
O=C(c1cccc(Cl)c1)C1CCCN(Cc2ccon2)C1 (centres undefined)	?	?	.	.	.
CCC(=O)Nc1ccccc1-c1nc2ccccc2n(C(CC)C(=O)Nc2cccc(Cl)c2)c1=O (centres undefined)	21µM	26µM	/	/	.
CCN1CCN(c2ccc(NC(C)=O)cc2Cl)CC1	.	.	.	.	.
c1ccc(C2(NC3=NCCO3)CCCCC2)cc1	9.2µM	?	/	/	/
O=C1NC(=O)C2=Cc3ccc(O)cc3OC2(O)N1 (centres undefined)	/	/	.	.	.
CN1C(=O)[C@]23CC4=CC=C[C@H](O)[C@H]4N2C(=O)[C@@]1(CO)SS3	/	/	0.045µM	.	.
O=C(NN=Cc1ccc(O)c(O)c1)c1ccccc1	23µM	23µM	/	/	/
CC(C)[C@]1(NC(=O)[C@@H]2C=C3c4cccc5[nH]cc(c45)C[C@H]3N(C)C2)O[C@@]2(O)C3CCCN3C(=O)[C@H](Cc3ccccc3)N2C1=O (some centres undefined)	?	?	.	.	.
CCc1nccc2c1[nH]c1ccccc12	?	.	/	/	/
NC1(c2ccccc2)CCCCC1	?	.	/	/	/
SMILES	DT40 TDP1 no CPT	DT40 TDP1 CPT	RORg inh	Gal4-VP16 FLuc	TDP1 inh
Cc1ccc(-c2cc(-c3ccc(C)cc3)[n+](-c3ccccc3)c(-c3ccc(C)cc3)c2)cc1	0.366µM	0.517µM	/	/	.
O=C1CCN(C(=O)CNC(=O)Cc2ccccc2)CC1	.	.	.	.	.
COc1ccc(-c2ccc(OC)c(OC)c2OC)cc1	5.2µM	15µM	/	/	/
Ic1ccccc1CNC1C2CCN(CC2)C1C(c1ccccc1)c1ccccc1 (centres undefined)	/	/	/	/	.
CC(C)(C)C(=O)N1Cc2cnnn2-c2ccccc2C1C#N (centres undefined)	.	.	/	/	/
COc1ccc(Nc2nc(N)nc(CSc3nc4ccccc4s3)n2)cc1	16µM	15µM	/	/	/
CC[C@H](CC[C@H](C)[C@@H]1CC[C@@H]2[C@H]3CC=C4C[C@@H](O)CC[C@]4(C)[C@H]3CC[C@]21C)C(C)C	/	/	.	.	.[21 µM]
O=C(Nc1cccc2ccccc12)N1Cc2ccccc2-n2nncc2C1	?	.	/	/	/
CCN1CCN(Cc2ccc(C)cc2C)CC1	.	.	.	.	.
CC1(C)CC[C@]2(C)CC[C@]3(C)C4C[C@@H]5OO[C@@]6(O5)C(CCCC6(C)C)[C@]4(C)CC[C@@]3(C)C2C1 (some centres undefined)	5.17µM	8.2µM	/	/	/
S=P(Nn1cnnc1)(c1ccc(Br)cc1)c1ccc(Br)cc1	.	.	?	?	.
Cc1nnc2n1-c1ccc(Cl)cc1C(c1ccccc1)=NC2	?	?	2.5µM	.	.
O=C(Cn1ncc2c3ccccc3n(Cc3ccccc3F)c2c1=O)N1CCC2(CC1)OCCO2	12µM	23µM	.	.	.
O=c1[nH]c(CN2CC=C(c3ccccc3)CC2)nc2cc(C(F)(F)F)ccc12	?	?	.	.	.
Cc1oc(-c2cccc(Cl)c2)nc1CN1CCC(C(=O)NCCCN2CCN(c3ccc(F)cc3)CC2)CC1	2.91µM	4.61µM	/	/	.
CCSc1nnc(NC(=O)c2cccn(Cc3ccc(Cl)cc3)c2=O)s1	.	.	/	/	.
CCOc1ccc(CCNC(=O)c2ccc(CS(=O)(=O)c3ccccc3C)o2)cc1OCC	15µM	?	/	/	.
Cn1c(O)c(C(=Nc2ccccc2)SCc2ccc(Cl)cc2)c(=O)n(C)c1=O	3.3µM	4.6µM	?	.	/
COc1ccc(NC(=S)NC(NC(=O)CF)C(Cl)(Cl)Cl)cc1[N+](=O)[O-] (centres undefined)	.	.	.	.	.
CN1C(=O)NC(=O)/C(=C/c2ccc([N+](=O)[O-])s2)C1=O	3.3µM	4.1µM	.	.	.

Screens deposited in PubChem BioAssay by National Center for Advancing Translational Sciences (NCATS).
